PubChem BioAssay (Tox21)
Results filed as inconclusive are left out. Activity calls are given as the source filed them. Calls follow the shape of the dose curve; as a rule, active = well fitted cell-killing curve with a large enough effect in the repeat runs; inconclusive = weak or mixed curves; inactive = flat fitted curve, though single readings scatter.

Assay: qHTS RealTime-Glo MT Cell Viability Assay in HepG2 cells - 32 hour (AID 1224877); also: nearly all actives have a fitted effect of over 55% in size
Details: RealTime-Glo luminescence; series mostly up to 76.8 µM; activity change, negative = cytotoxic: at the top concentration
Text: U.S. Tox21 Program National Center for Advancing Translational Sciences [NCATS] NIH Chemical Genomics Center [NCGC] U.S. Environmental Protection Agency [EPA] National Institutes of Environmental Health Sciences [NIEHS] National Toxicology Program [NTP] U.S. Food and Drug Administration [FDA] Tox21 Assay Overview: Measure of cell viability is critical in the cell-base assay. Analysis of cell viability is necessary for the characterization of cell responses to cytotoxic drugs and environmental stress. A RealTime-Glo MT Cell Viability Assay to monitor cell viability in real time of continues cell culture during 40 hours of compound treatment was used to screen Tox21 10K library compounds in HepG2 cells. The RealTime-Glo MT Cell Viability Assay is a nonlytic, homogeneous, bioluminescent method to measure cell viability in real time using a simple, plate-based method. The assay involves adding NanoLuc luciferase and a cell-permeant prosubstrate to cells in culture. Viable cells reduce the proprietary prosubstrate to generate a substrate for NanoLuc luciferase. This substrate diffuses from cells into the surrounding culture medium, where it is rapidly used by the NanoLuc Enzyme to produce a luminescent signal. The signal correlates with the number of viable cells, making the assay well suited for cytotoxicity studies.
Tox21 Assay Protocol Summary: The mixture of HepG2 cell suspension and reagents were dispensed at 600cells/6 ul/well in 1536-well tissue culture treated black solid bottom plates using a Multidrop dispenser. After the assay plates were incubated at a 37 C/5% CO2 incubator for 5 hours, 23 nL of compounds dissolved in DMSO, positive and negative controls was transferred to the assay plate by a pintool work station. The plates were incubated at 37 C for 40 hours. The luminescence intensity were measured at 0h, 8h, 16h, 24h, 32h and 40h time points using ViewLux plate reader during compound treatment.
% is scaled to controls: 0 for no effect and ±100 for the full control effect; potency is read from the fitted curve at half-maximal effect.

Structure (SMILES) | activity change, negative = cytotoxic | Potency
SC1CCCCC1 | -0.855% (inactive) | –
O=C1CCC/C=C\CCCCCCCCCC1 | -5.29% (inactive) | –
CC(C)=NNC(N)=S | -3.27% (inactive) | –
COc1cc(C(C)C)ccc1C | 7.91% [at 15.8 µM] (inactive) | –
CN(C[C@@H](CC[N+]12CCC(C3CCCCC3)(CC1)CC2)c1ccc(Cl)c(Cl)c1)C(=O)c1cc(C(F)(F)F)cc(C(F)(F)F)c1 | – | 24.5 µM (active)
O=C1OC(=O)c2cc(-c3ccc4c(c3)C(=O)OC4=O)ccc21 | -3.03% (inactive) | –
CC(C)(c1ccc(Oc2ccc(N)cc2)cc1)c1ccc(Oc2ccc(N)cc2)cc1 | -11% (inactive) | –
CCN(CC)c1ccc(N=Nc2ccccc2)cc1 | -5.02% (inactive) | –
C=C(C)C1CCC(C)CC1O (stereo not given) | -2.29% (inactive) | –
Nc1ccc(Oc2cccc(Oc3ccc(N)cc3)c2)cc1 | -3.19% (inactive) | –
CCc1cccc(CC)c1 | -2.24% (inactive) | –
CCSCC | -1.77% (inactive) | –
C1=CCCC1 | 9.18% (inactive) | –
O=C1OCc2ccccc21 | 6.15% (inactive) | –
Cn1ccnc1 | -1.74% (inactive) | –
CN1CCN(CCCN2c3ccccc3Sc3ccc(Cl)cc32)CC1 | – | 23.9 µM (active)
CC(CC(C)(C)C)CC(C)(C)CC(C)(C)C (stereo not given) | 13.6% [at 35.3 µM] (inactive) | –
CCCCCN=C(N)N/N=C/c1c[nH]c2ccc(OC)cc12 | – | 5.35 µM (active)
Nc1ccc(Cl)c([N+](=O)[O-])c1 | -7.41% (inactive) | –
CCCCCCCC/C=C\CCCCCCCC(=O)N(CCO)CCO | -19.8% (inactive) | –

Structure (SMILES) | activity change, negative = cytotoxic | Potency
Oc1ccc(Cl)cc1C1CCCC1 | -16.6% (inactive) | –
NC(=O)c1ccccc1Cl | 3.71% (inactive) | –
Cc1ccc2n[nH]nc2c1 | 0.528% (inactive) | –
C=CC(C)(C)O | 3.47% (inactive) | –
CC/C(=C(/c1ccc(O)cc1)c1ccc(OCCN(C)C)cc1)c1ccccc1 | – | 14.4 µM (active)
CC(C)(C)c1cc(CCC(=O)OCCSCCOC(=O)CCc2cc(C(C)(C)C)c(O)c(C(C)(C)C)c2)cc(C(C)(C)C)c1O | 7.3% [at 35.3 µM] (inactive) | –
CCc1cccc(C)c1N(C(=O)CS(=O)(=O)O)C(C)COC (stereo not given) | 11.6% (inactive) | –
CSc1ccc(O)cc1C | 4.33% (inactive) | –
O=C(Nc1ccc([N+](=O)[O-])cc1)Nc1ccc([N+](=O)[O-])cc1 (tested in a mixture with another compound) | -14.1% [at 35.3 µM] (inactive) | –
C=C(C)CCO | 9.23% (inactive) | –
CCCOC(=O)c1ccc(O)cc1 | 1.91% (inactive) | –
Nc1cc([N+](=O)[O-])ccc1Cl | 2.48% (inactive) | –
CC/C=C(\C)C=O | -0.448% (inactive) | –
CC(Cc1ccc(O)c(O)c1)C(C)Cc1ccc(O)c(O)c1 (stereo not given) | – | 49 µM (active)
c1ccc2cc3c4ccccc4c4ccccc4c3cc2c1 | -4.17% (inactive) | –
COc1cc2ncnc(Nc3cccc(Cl)c3)c2cc1OC | 8.78% [at 15.8 µM] (inactive) | –
Cc1cc(Br)ccc1NC(=O)CCl | – | 43.6 µM (active)
C=C[Si](C)(C)Cl | 9.18% [at 6.97 µM] (inactive) | –
O=C(O)CN(CCCN(CC(=O)O)CC(=O)O)CC(=O)O | 7.15% [at 15.8 µM] (inactive) | –
C=CC(=O)OCCOC1C2CCC1C1CC=CC12 (stereo not given) | 3.75% [at 15.8 µM] (inactive) | –
